This is an account of results in PubChem BioAssay (EPA / NIEHS).

The structures appear in SMILES notation. Values joined by “and” are separate entries in the source; they are usually repeats but may differ in a detail not shown here. Equal values may be shown once. More than one record can exist for a structure, and the calls need not agree. Active and inactive are the calls of the source. Rule for the calls: active = hit-call score of the fitted dose curve at least 0.9, where 1 is the maximum; inactive = score below 0.9.

Read-out in one test: not listed separately
The test is described as follows: BSK_MyoF_SRB: Viability Assessment in the BioMAP Diversity Plus: MyoF Assay (AID 2284267).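 Note: total protein by SRB absorbance in parallel cultures as cytotoxicity measure; cells assessed 24 h after compound addition.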 The note with it: primary human lung fibroblasts. In a few lines:
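Lung fibroblast cultures, 24 h post-dose; fix 10% TCA, stain 0.1% SRB, read 560 nm. Signal = total protein as cytotoxicity measure; fitted relative to DMSO negative control.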
Turning to `O=C1OC2(c3ccccc31)c1ccc(O)c(Br)c1Oc1c2ccc(O)c1Br`, the result was inactive.
For the compound `CS(=O)(=O)c1ccc(C2=C(c3ccccc3)C(=O)OC2)cc1`, the result was inactive.
In the case of `COc1ccc(OC)c(N=Nc2c(O)ccc3ccccc23)c1`, the AC50 – broadly, the concentration at which the activity in the assay is half-maximal – is 6.83 µM (active).
As for `c1ccc2cc(Nc3ccc(Nc4ccc5ccccc5c4)cc3)ccc2c1`, the result was inactive.
Still for that read-out and setting: then `CCN(CC)C(=O)N(CC)CC`, with “inactive”.
On to `Clc1cc(Cl)c(-c2c(Cl)c(Cl)cc(Cl)c2Cl)cc1Cl`, for which the AC50 was 11.6 µM (active).
For the compound `C=C(C)[C@H]1CC=C(C)C(=O)C1`, the result was inactive.
Still for that read-out and setting: then `CC(=O)c1c(C)c([N+](=O)[O-])c(C(C)(C)C)c([N+](=O)[O-])c1C`, with “inactive”; and `CC(C)(N=C=O)c1cccc(C(C)(C)N=C=O)c1`, with “inactive”.
On the same count and under the same terms, then `CN(c1nccc(=O)[nH]1)C1CCN(c2nc3ccccc3n2Cc2ccc(F)cc2)CC1`, with “inactive”; and `CCCCCCCCCCCCCCCC(=O)OC/C=C(C)/C=C/C=C(C)/C=C/C1=C(C)CCCC1(C)C`, with “inactive”; and `CC=Cc1ccc(OCC)c(O)c1`, with “inactive”.
The same measure, in the same setting: then `O=C1c2ccccc2C(=O)c2c(O)ccc(O)c21`, with “inactive”; and `C1=CC2C3C=CC(C3)C2C1` (stereo not drawn), with “inactive”.
Turning to `CC(C=O)Cc1ccc(C(C)(C)C)cc1` (stereo not drawn), the outcome was inactive.

Read-out in another test: Matrix Metallopeptidase 1 (MMP1), MMP1 (gene 4312)
Description: BSK_MyoF_MMP1: BioMAP Diversity Plus: MyoF Assay for Matrix Metallopeptidase 1 (MMP1) Biomarker Activity (AID 2284268). The note with it: primary human lung fibroblasts. An outline of the steps:
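Human lung fibroblast primary cells; MMP1 measured by ELISA 24 h after dosing, fitted in the positive direction relative to DMSO. Parallel SRB staining (0.1%, after 10% TCA fixation, 560 nm) assesses overt cytotoxicity.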
As to `O=C1OC2(c3ccccc31)c1ccc(O)c(Br)c1Oc1c2ccc(O)c1Br`, the result was inactive.
Still for that read-out and setting: the value for `CS(=O)(=O)c1ccc(C2=C(c3ccccc3)C(=O)OC2)cc1` was “inactive”.
For the compound `COc1ccc(OC)c(N=Nc2c(O)ccc3ccccc23)c1`, the AC50 is 10.3 µM (active).
For the compound `c1ccc2cc(Nc3ccc(Nc4ccc5ccccc5c4)cc3)ccc2c1`, the result was inactive.
On the same count and under the same terms, then `CCN(CC)C(=O)N(CC)CC`, with “inactive”.
As for `Clc1cc(Cl)c(-c2c(Cl)c(Cl)cc(Cl)c2Cl)cc1Cl`, the AC50 is 2.61 µM (active).
Consider `C=C(C)[C@H]1CC=C(C)C(=O)C1`, for which the outcome was inactive.
Regarding `CC(=O)c1c(C)c([N+](=O)[O-])c(C(C)(C)C)c([N+](=O)[O-])c1C`, the result was inactive.
On the same count and under the same terms, then `CC(C)(N=C=O)c1cccc(C(C)(C)N=C=O)c1`, with “inactive”; and `CN(c1nccc(=O)[nH]1)C1CCN(c2nc3ccccc3n2Cc2ccc(F)cc2)CC1`, with “inactive”.
On the same count and under the same terms, then `CCCCCCCCCCCCCCCC(=O)OC/C=C(C)/C=C/C=C(C)/C=C/C1=C(C)CCCC1(C)C`, with “inactive”; and `CC=Cc1ccc(OCC)c(O)c1`, with “inactive”.
As to `O=C1c2ccccc2C(=O)c2c(O)ccc(O)c21`, the AC50 was 3.25 µM (active).
With `C1=CC2C3C=CC(C3)C2C1` (stereo not drawn), the outcome was inactive.
Regarding `CC(C=O)Cc1ccc(C(C)(C)C)cc1` (stereo not drawn), the result was inactive.

Read-out in another test: TIMP metallopeptidase inhibitor 1 (TIMP1), TIMP1 (gene 7076)
Description: BSK_MyoF_TIMP1: BioMAP Diversity Plus: MyoF Assay for TIMP metallopeptidase inhibitor 1 (TIMP1) Biomarker Activity (AID 2284269). The following applies: primary human lung fibroblasts. In a few lines: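 Primary human lung fibroblasts, MyoF multiplex system; chemical exposure 24 h; TIMP-1 by ELISA; positive fitting direction vs DMSO control.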
As to `O=C1OC2(c3ccccc31)c1ccc(O)c(Br)c1Oc1c2ccc(O)c1Br`, the result was inactive.
Same read-out and setting: then `CS(=O)(=O)c1ccc(C2=C(c3ccccc3)C(=O)OC2)cc1`, with “inactive”.
Regarding `COc1ccc(OC)c(N=Nc2c(O)ccc3ccccc23)c1`, the AC50 was 3.12 µM (active).
For the compound `c1ccc2cc(Nc3ccc(Nc4ccc5ccccc5c4)cc3)ccc2c1`, the result was inactive.
Regarding `CCN(CC)C(=O)N(CC)CC`, the outcome was inactive.
On the same count and under the same terms, the value for `Clc1cc(Cl)c(-c2c(Cl)c(Cl)cc(Cl)c2Cl)cc1Cl` was “inactive”.
The same measure, in the same setting: the value for `C=C(C)[C@H]1CC=C(C)C(=O)C1` was “inactive”; that for `CC(=O)c1c(C)c([N+](=O)[O-])c(C(C)(C)C)c([N+](=O)[O-])c1C` was “inactive”; that for `CC(C)(N=C=O)c1cccc(C(C)(C)N=C=O)c1` was “inactive”.
On the same count and under the same terms, the value for `CN(c1nccc(=O)[nH]1)C1CCN(c2nc3ccccc3n2Cc2ccc(F)cc2)CC1` was “inactive”; that for `CCCCCCCCCCCCCCCC(=O)OC/C=C(C)/C=C/C=C(C)/C=C/C1=C(C)CCCC1(C)C` was “inactive”; that for `CC=Cc1ccc(OCC)c(O)c1` was “inactive”.
Regarding `O=C1c2ccccc2C(=O)c2c(O)ccc(O)c21`, the outcome was inactive.
On the same count and under the same terms, the value for `C1=CC2C3C=CC(C3)C2C1` (stereo not drawn) was “inactive”.
The same measure, in the same setting: then `CC(C=O)Cc1ccc(C(C)(C)C)cc1` (stereo not drawn), with “inactive”.

Read-out in a further test: Intercellular Adhesion Molecule 1 (ICAM1), ICAM1 (gene 3383)
Description: BSK_BE3C_ICAM1: BioMAP Diversity Plus: BE3C Assay for Intercellular Adhesion Molecule 1 (ICAM1) Biomarker Activity (AID 2284278). The following applies: primary human bronchial epithelial cells. An outline of the steps:
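ELISA read-out of ICAM-1 on human lung bronchial epithelial primary cells, 24 h post-dosing; positive-direction curve fit, DMSO = baseline. SRB total-protein staining of parallel cultures flagged overt cytotoxicity.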
On to `O=C(Nc1ccc2c(O)c(N=Nc3ccc(N=Nc4ccc(S(=O)(=O)O)cc4)cc3)c(S(=O)(=O)O)cc2c1)c1ccccc1`, for which the result was inactive.
As to `CC(CN=Cc1ccccc1O)N=Cc1ccccc1O` (stereo not drawn), the outcome was inactive.
Same read-out and setting: the value for `O=CN1CCOCC1` was “inactive”.
Same read-out and setting: the value for `CC1(C)CCC[C@]2(C)[C@H]3CCO[C@]3(C)CC[C@@H]12` was “inactive”.
In the case of `C=CC(C)(O)CCC=C(C)C` (stereo not drawn), the outcome was inactive.
For the compound `CCCCCCC(CO)CCCC` (stereo not drawn), the AC50 was 20 µM (active) and the outcome was inactive.
For `CCOC(=O)C(C#N)=C(c1ccccc1)c1ccccc1`, the outcome was inactive.

Read-out in another test: Interferon-inducible T-cell alpha chemoattractant (ITAC), CXCL11 (gene 6373)
Description: BSK_BE3C_ITAC: BioMAP Diversity Plus: BE3C Assay for Interferon-inducible T-cell alpha chemoattractant (ITAC) Biomarker Activity (AID 2284279). The following applies: primary human bronchial epithelial cells. As to the method: BSK_BE3C is a cell-based, multiplexed-readout assay that uses bronchial epithelial cell, a human lung primary cell, with measurements taken at 24 hours after chemical dosing in a 96-well plate.BSK_BE3C_ITAC is an assay component measured in the BSK_BE3C assay. It measures I-TAC antibody related to regulation of gene expression using ELISA technology.Data from the assay component BSK_BE3C_ITAC was analyzed at the endpoint, BSK_BE3C_ITAC, in the positive analysis fitting direction relative to DMSO as the negative control and baseline of activity. Using a type of binding reporter, gain or loss-of-signal activity can be used to understand protein changes. To generalize the intended target to other relatable targets, this assay endpoint is annotated to the 'cytokine' intended target family, where the subfamily is 'chemotactic factor'.
The levels of cell surface (or secreted, indicated by the prefix "s") biomarker endpoints were measured by ELISA. Overt cytotoxicity to cells in confluent adherent cultures (all systems other than the BT system) was assessed by measuring total protein levels using sulforhodamine B (SRB) staining in parallel cultures at the time of biomarker measurements, indicated as SRB endpoints. For proliferation assays for adherent cell types, individual cell types are cultured at sub-confluence and relative cell numbers quantified by SRB staining at time points optimized for each system (48 h: 3C and CASM3C systems; 72 h: BT and HDF3CGF systems; 96 h: SAg system). SRB was performed by staining cells with 0.1% SRB after fixation with 10% TCA and reading wells at 560 nm.Viability and proliferation of PBMC (T cells) was quantified by Alamar Blue reduction for the SAg and BT systems. For PBMC viability (referred to as PBMC Cytotoxicity within the assay endpoint names), cells were plated (75,000/well in a 96-well plate) and then chemical samples added for 1 h before addition of activators, SEB and TSST-1 (20 ng/mL final concentration each). Cells were incubated for 90 h. Then, Alamar Blue (20 uL/well) (Invitrogen, Cat DAL1100) was added for 6 h, and the plates were read with a fluorescence microplate reader at 546/580 nm (excitation/emission). For PBMC proliferation, cells were plated and activated as above but incubated for only 16 h prior to addition of Alamar Blue. Plates were read after 6 h.
As for `O=C(Nc1ccc2c(O)c(N=Nc3ccc(N=Nc4ccc(S(=O)(=O)O)cc4)cc3)c(S(=O)(=O)O)cc2c1)c1ccccc1`, the AC50 is 30.4 µM (active) and 20 µM (active).
On to `CC(CN=Cc1ccccc1O)N=Cc1ccccc1O` (stereo not drawn), for which the result was inactive.
`O=CN1CCOCC1`: the outcome was inactive.
Turning to `CC1(C)CCC[C@]2(C)[C@H]3CCO[C@]3(C)CC[C@@H]12`, the result was inactive.
On the same count and under the same terms, then `C=CC(C)(O)CCC=C(C)C` (stereo not drawn), with “inactive”; and `CCCCCCC(CO)CCCC` (stereo not drawn), with “inactive”.
Still for that read-out and setting: the value for `CCOC(=O)C(C#N)=C(c1ccccc1)c1ccccc1` was “inactive”.

Read-out in a further test: Interleukin-8 (IL8), CXCL8 (gene 3576)
The test is described as follows: BSK_BE3C_IL8: BioMAP Diversity Plus: BE3C Assay for Interleukin-8 (IL8) Biomarker Activity (AID 2284280). The note with it: primary human bronchial epithelial cells. In a few lines: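 Measured at 24 h after treatment, IL-8 from human primary bronchial epithelial cells is determined by ELISA, and the response is modelled as increasing relative to DMSO negative control.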
For `O=C(Nc1ccc2c(O)c(N=Nc3ccc(N=Nc4ccc(S(=O)(=O)O)cc4)cc3)c(S(=O)(=O)O)cc2c1)c1ccccc1`, the result was inactive.
Same read-out and setting: the value for `CC(CN=Cc1ccccc1O)N=Cc1ccccc1O` (stereo not drawn) was “inactive”; that for `O=CN1CCOCC1` was “inactive”.
Turning to `CC1(C)CCC[C@]2(C)[C@H]3CCO[C@]3(C)CC[C@@H]12`, the AC50 was 27 µM (active) and the result was inactive.
Turning to `C=CC(C)(O)CCC=C(C)C` (stereo not drawn), the outcome was inactive.
As for `CCCCCCC(CO)CCCC` (stereo not drawn), the outcome was inactive.
For the compound `CCOC(=O)C(C#N)=C(c1ccccc1)c1ccccc1`, the result was inactive.
